Screening data from PubChem BioAssay.
3T3 cytotox: NIH 3T3 cell cytotoxicity; NIH 3T3 viability, CellTiter-Glo ATP luminescence, 48-72 h; Potency, µM (series often up to 96.7 µM), for inactives: at the highest dose activity change, negative = cytotoxicity, usual class: inhibitors; 4.3% of 94,000 active; AID 1345082; note: nearly all actives have a fitted effect of over 55% in size
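First NIH 3T3 cells are plated at 400 cells/well; next compound is pinned in; then plates incubate 48 or 72 hr at 37 °C; finally CellTiter-Glo is added and luminescence read after 10 min.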
NPR1 antag: antagonists of human natriuretic peptide receptor Npr1 | P16066 | HEK293 hNpr1 GloSensor cGMP, ANP-stimulated luminescence | Potency, µM (top dose mostly 46.3 µM), without a hit: at the top dose activity change, negative = inhibition, most hits filed as inhibitors | 1.6% of 76,000 active; calls by dose curve; note: nearly all actives have a fitted effect of over 60% in size
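HEK293 cells stably expressing human Npr1 and cGMP GloSensor pGS-40F, loaded 2 h with 2% GloSensor reagent, given compound 30 min at room temperature. Luminescence read before and 20 min after 0.1 nM hNppA.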
GPT2 inhibitor: GPT2 alanine aminotransferase inhibition | Q8TD30 | Potency, µM (titrated, usually from 57.7 µM), without a hit: at the highest dose activity change, negative = inhibition, actives largely listed as inhibitors | 0.25% of 100,000 active | Recombinant GPT2, coupled pyruvate oxidase/HRP Amplex Red fluorescence | AID 1671188; note: nearly all actives have a fitted effect of over 60% in size
Target sequence (Q8TD30 whole entry, looked up): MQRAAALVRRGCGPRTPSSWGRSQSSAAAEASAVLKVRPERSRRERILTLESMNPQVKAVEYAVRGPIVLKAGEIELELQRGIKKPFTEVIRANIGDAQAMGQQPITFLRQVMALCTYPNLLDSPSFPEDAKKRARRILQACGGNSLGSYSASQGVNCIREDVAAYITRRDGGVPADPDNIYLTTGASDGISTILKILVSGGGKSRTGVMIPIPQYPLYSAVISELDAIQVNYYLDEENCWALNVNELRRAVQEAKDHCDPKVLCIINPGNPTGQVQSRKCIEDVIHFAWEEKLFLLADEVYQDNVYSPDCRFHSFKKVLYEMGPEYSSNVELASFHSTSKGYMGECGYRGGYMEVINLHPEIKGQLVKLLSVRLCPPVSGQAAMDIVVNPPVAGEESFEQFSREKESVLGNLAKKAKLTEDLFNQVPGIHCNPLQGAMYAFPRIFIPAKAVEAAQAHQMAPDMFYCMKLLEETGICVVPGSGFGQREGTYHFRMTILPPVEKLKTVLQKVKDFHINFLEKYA
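Fluorescence of coupled pyruvate oxidase/HRP/Amplex Red system (50uM Amplex, 30 min, dark) reports pyruvate formed by GPT2. Enzyme reaction: 10ng/uL GPT2, 2mM L-alanine, 250uM a-KG, 30 min room temperature, pH 7.5; 50uM AOA control.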
FLuc inh: Photinus pyralis luciferase inhibition; Potency, µM (doses to about 115 µM), hits mostly inhibitors; P08659; purified P. pyralis luciferase, luminescence, biochemical; AID 1347043; 2.5% of 76,000 active; note: nearly all actives have a fitted effect of over 65% in size
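Purified 10nM P. pyralis luciferase with 10uM D-luciferin and 10uM ATP in 50mM Tris acetate pH 7.5, 10mM Mg acetate, 0.01% Tween-20, 0.05% BSA. qHTS titration; luminescence read by CCD imager.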
HEK293 tox: kills HEK 293 cells. Potency, µM (titrated, usually from 115 µM), without a hit: at the highest dose activity change, negative = cytotoxicity, actives largely listed as inhibitors. 6.6% of 94,000 active. HEK 293 viability, ATP luminescence (CellTiter-Glo), 48-72 h. AID 1345083; note: nearly all actives have a fitted effect of over 60% in size
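ATP-coupled CellTiter-Glo luminescence served as viability read-out, recorded 10 min after reagent addition at room temperature. HEK 293 cells, 250 cells/well, had been incubated with pintool-transferred compound for 48 or 72 hr at 37 degree Celsius.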
* = called active by the depositor; i = inactive; u = inconclusive; x = not tested or not shown; [ ] = dose if it differs, or a comment. Shown are actives, neighbours in structure and some others; about 10% of the full set was active somewhere. Unless noted, calls come from the whole dose curve; as a rule, active = well fitted curve in the direction sought with a large enough effect; inconclusive = small, poorly fitted or top-dose-only effect, or another doubt; inactive = no such curve, though single readings can be large; an effect the other way counts as inactive or inconclusive. % is set by controls: 0 for no effect and ±100 for the full control effect; potency is the fitted concentration of half-maximal effect.

SMILES	3T3 cytotox	NPR1 antag	GPT2 inhibitor	FLuc inh	HEK293 tox
O=C(NCc1cccc(Cl)c1)c1cnc2c(c1)N(C(=O)CCc1ccccc1)CCC2	100µM*	-18%[70.6 µM]	-6%[88.5 µM]	i	u
CC(=O)Nc1cccc(-c2n[nH]c3c2CC(=O)N(Cc2ccccc2)C3)c1	u	-26%[70.6 µM]	3%[88.5 µM]	i	100µM*
CN(Cc1ccccc1)C(=O)c1ccnc(-c2nnc3ccc(N(C)c4ccccc4)nn23)c1	-68%	-15%	0%	i	u
CN1CC[C@H]2CN(C(=O)CCCCc3ccccc3)C[C@@]2(C(=O)O)C1	i	2%	i	i	-4%
CCN(CC)C(=O)C(C)[C@@H]1CC[C@@]2(C)Cc3sc(NC(=O)C4CC4)nc3[C@@H](C)[C@@H]2[C@H]1O (stereo not given in full)	-19%	-7%	0%	i	-5%
O=C(Nc1cccc(F)c1)[C@@H]1C[C@@H](c2cccc(C(F)(F)F)c2)N(CC2CCOCC2)C1	20µM*	-15%	-4%	i	22µM*
COc1ccc(CC(=O)N2CCC3(CC2)CN(C(C)=O)CC3CO)cc1OC (stereo not given)	-4%	-7%	-9%	i	-21%
COC[C@@H]1CN(S(=O)(=O)c2cn(C)cn2)C[C@H]1c1ccccn1	-13%	1%	u	i	-7%
O=C(CNC(=O)c1cccc(-c2ccc(C(F)(F)F)cc2)c1)NCc1ccccc1F	u	x	i	x	22µM*
c1cncc(CN2CCC[C@H]2c2nc(-c3ccc(-n4ccnc4)nc3)no2)c1	-13%[138 µM]	4%[70.6 µM]	1%[88.5 µM]	i	u
O=C(c1nnc(COc2ccc(F)c(F)c2)n1-c1ccccc1)N1CCC[C@@H]1c1cccc(F)c1	10µM*	-11%	4%	i	u
COc1ccc(Cl)cc1-c1ncc2c(n1)OCCN(c1ccccc1)C2=O	40µM*	5%[70.6 µM]	-6%[88.5 µM]	u	4%[172 µM]
COc1ccc(-c2cc3c(=O)n(CCNC(=O)Cc4ccc(C)cc4)ccn3n2)cc1	-27%	u	3%	u	u
Cc1cc(C)c(NC(=O)Cn2c(=O)c(-c3noc(C)n3)c3n(c2=O)CCCC3)c(C)c1	5%	3%	i	i	-3%
CC1(C(=O)NCCc2ccccn2)CCc2cnc(NCc3ccccc3)nc21 (stereo not given)	40µM*	-2%[70.6 µM]	2%[88.5 µM]	i	-30%[172 µM]
O=C(NCCc1cnc[nH]1)c1ccc(-c2ncc3cnc(-c4cccc(F)c4)cn23)cc1	50µM*	2%[70.6 µM]	-5%[88.5 µM]	i	89µM*
O=C(c1ccc(C(F)(F)F)cc1)N1CCC2(CC1)CC(c1cccc(C(F)(F)F)c1)=NO2	u	-26%	-1%	i	40µM*
CCc1cccc(NC(=O)c2ccc3c(c2)N(CC)C2CCCCCN2C3=O)c1 (stereo not given)	u	2%	i	i	32µM*
COc1cccc(-c2c(C(=O)NCc3cccc(C(F)(F)F)c3)nc3sccn23)c1	u	x	-19%	x	u
C=CCn1cc2c3c(cccc31)[C@H](CC(C)C)N[C@H](C(=O)NCCCN1CCCC1=O)C2	u	1%	u	i	40µM*
Cc1ccc(NC(=O)C2CCN(C(=O)c3ncn4c3COC(c3ccc(F)cc3)C4)CC2)c(C)c1 (stereo not given)	i	-4%	-7%	35µM*	1%
CCO[C@@H]1COCC[C@H]1NC(=O)c1ccoc1COc1ccc(C)cc1	-18%	-6%	u	i	u
C#CCN(C)C(=O)C[C@@H]1c2nc(NC(=O)CCCCC)sc2C[C@@H]2[C@](C)(CO)[C@H](O)CC[C@]21C	-6%	-4%	1%	i	-12%
Cc1ccc(O)cc1Nc1ccnc(Nc2cccc(C(N)=O)c2)n1	x	x	2%	x	x
OC1(CN2CCN(CCc3ccccn3)CC2)CNCCOC1 (stereo not given)	-8%	7%	-10%	i	-20%
SMILES	3T3 cytotox	NPR1 antag	GPT2 inhibitor	FLuc inh	HEK293 tox
CCOC(=O)[C@H]1CN(C(=O)c2ccc3c(c2)OCCCO3)[C@]2(C)C(=O)N(CCOC)c3ccccc3[C@H]12	-26%	x	x	x	u
Cc1nn2c(c1-c1ccccc1OCc1ccccc1)N(Cc1nccn1C)CCC2	u	-25%[70.6 µM]	i	i	100µM*
COc1ccc(C(=O)Nc2cc(-c3ccncc3)nn2-c2ccccc2)cc1	u	x	5%	x	u
O=C([C@@H]1C[C@H](c2ccc(F)cc2)N(Cc2ccccc2Cl)C1)N1CCOCC1	89µM*	-5%[70.6 µM]	-23%[88.5 µM]	i	u
COCCNC(=O)[C@@H]1C[C@@H](O)CN1C1CCN(C(=O)C2CCC2)CC1	i	8%	i	i	-4%
COc1ccc2nc(NC(=O)Nc3ccccc3)sc2c1	x	x	-12%	x	x
COc1ccc(CNC(=O)[C@@H](C)C2CC[C@@]3(C)CC[C@H](NC(=O)C4CC4)[C@@H](C)[C@@H]3[C@H]2O)cc1 (stereo not given in full)	-27%	-2%	u	i	u
COc1ccc(NC(=O)Nc2ccc(C)n(CC(=O)N3CCCN(C)CC3)c2=O)cc1	i	-8%	5%	u	0%
S=C(NC1CCCCC1)N[C@H]1CO[C@H]2[C@@H]1OC[C@@H]2n1nnnc1Oc1ccc2c(c1)OCO2	u	u	3%	i	u
Nc1ncc(C(=O)N2CCCC3(CCOC3)C2)c(-c2ccccc2)n1 (stereo not given)	i	4%	-8%	i	-3%
COCc1ccc2c(c1)c(OC(C)(C)C(=O)Nc1ccccn1)nn2CCC(C)C	45µM*	-21%[70.6 µM]	1%[88.5 µM]	i	89µM*
COc1cncc(-c2cn(C)c(=O)n3cc(CNc4ccccc4)nc23)c1	u	-9%[70.6 µM]	i	i	u
Cc1oc(S(=O)(=O)N2CCCCC2)cc1NC(=O)Nc1ccccc1	x	x	i	x	x
O=C(NCc1c[nH]c2ncccc12)c1ccc(F)cc1	u	-24%[70.6 µM]	-13%[88.5 µM]	u	-29%[172 µM]
CCc1cccc(NC(=O)C2CCc3ncc(-c4ccsc4)n3C2)c1 (stereo not given)	u	-4%	i	i	45µM*
Cc1noc([C@H]2CCN(Cc3cc(F)cc(F)c3)C[C@H]2NC(=O)C2CC2)n1	u	1%	-21%	i	28µM*
CC(C)c1cccc(NC(=O)Cn2cccc2-c2nc(-c3ccc4c(c3)OCO4)no2)c1	28µM*	-3%	3%	i	u
CCc1cccc(NC(=O)CN2C(=O)NC(c3ccc(C)cc3)C3=C2COC3=O)c1 (stereo not given)	u	-16%	i	i	28µM*
Cc1ccc(OCC(=O)N2CCCN(S(C)(=O)=O)c3ccccc32)cc1	22µM*	2%	i	i	-26%
Cc1noc(C)c1-c1cc2cc(CO)oc2c(NCCOc2ccccc2)n1	u	-14%[70.6 µM]	3%[88.5 µM]	i	u
COCCO[C@H]1C(=O)N(C2CCN(S(=O)(=O)c3ccccc3)CC2)[C@H]1c1ccncc1	-20%	-1%	1%	i	-25%
